In all, about 420,000 compounds went through this assay and about 50,000 (12%) were called active. Where a call stands in place of a potency, no number is given. Not shown: some 26% with an inconclusive outcome. Calls follow the shape of the dose curve; as a rule, active = well fitted inhibition curve with a large enough effect; inconclusive = small, poorly fitted or top-dose-only effect; inactive = flat fitted curve, though single readings scatter. This excerpt belongs to a sample that is enriched for actives.
Potency is read from the fitted curve at half-maximal effect.

This experiment in a line: qHTS for Inhibitors of human tyrosyl-DNA phosphodiesterase 1 (TDP1): qHTS in cells in presence of CPT. Also: nearly all actives have a fitted effect of over 55% in size. The note with it: chicken DT40 Tdp1-/-;hTDP1 cells + 20 nM CPT, ATP luminescence, 48 h; series mostly up to 46.2 µM. The method in brief:
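Chicken DT40 Tdp1-/- cells stably complemented with human TDP1 were seeded at 400 cells/well in medium containing 20 nM camptothecin, exposed to pin-transferred compounds, and grown at 37 °C for at least 48 hr. Viability was read as ATP luminescence.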
On the technique in general: Quantitative high-throughput screening tests each substance at several concentrations.
In the case of `COc1ccccc1N1CCN(C(=O)c2cc(=O)c3cc(C)ccc3o2)CC1`, the Potency was 14.6 µM (active).
On to `CCOc1ccc(CNC(=O)CCc2c(C)nn(-c3ccc(N4CCCCC4)nn3)c2C)cc1`, for which the Potency was 25.9 µM (active).
In the case of `COc1ccccc1-c1noc(CSc2nc(C)cc(=O)[nH]2)n1`, the Potency result is “inactive”.
Same read-out and setting: next, `COC(=O)c1c(C(=O)OC)c2n(c1C)CCS2`: “inactive”; `CCOC(=O)c1ccccc1C(=O)N1CCOCCOCCOCC1`: “inactive”; `Cc1ccc(C(=O)Nc2c(-c3ccccc3)[nH][nH]c2=O)cc1`: “inactive”.
Same read-out and setting: the value for `Cc1ccc(C)c(OCCC(=O)OCC(=O)c2ccc3c(c2)NC(=O)CO3)c1` was “inactive”.
For `Cc1cc([N+](=O)[O-])ccc1NC(=O)C1CCCO1` (centres undefined), the Potency result is “inactive”.
On to `Cc1ccc(Cn2c(C)c3cnn(CC(=O)NCc4ccccc4)c(=O)c3c2C)cc1`, for which the Potency is 2.91 µM (active).
Consider `COc1ccc2occ(C(=O)c3ccc(N=C(C)N(C)C)cc3)c2c1`, for which the Potency is 16.4 µM (active).
For `O=c1ccc2c(-c3ccccc3S(=O)(=O)O)c3ccc(O)c(O)c3oc-2c1O`, the Potency was 16.4 µM (active).
Take `CCC1(C2CCN(C(=O)c3cccc(F)c3F)CC2)NC(=O)N(CCc2scnc2C)C1=O` (centres undefined): the Potency result is “inactive”.
For `C/C(N)=C(/C#N)C(=O)COC(=O)C1=NN(c2ccccc2)C(=O)CC1`, the Potency entry was “inactive”.
For `CSc1ccccc1NC(=O)CCS(=O)(=O)c1nc(-c2cccs2)cc(C(F)(F)F)n1`, the Potency is 10.3 µM (active).
The same measure, in the same setting: next, `O=C(Nc1cccc(C(F)(F)F)c1)c1cnccn1`: “inactive”; `Cc1c(Cl)cccc1NC(=S)NCC(O)c1ccccc1` (centres undefined): “inactive”.
On to `CCOC(=O)c1sc(NC(=O)c2sc(C)nc2C)nc1C`, for which the Potency entry is “inactive”.
Take `CC(=O)n1c(C=Nc2ccccc2)c(O)c2ccccc21`: the Potency result is “inactive”.
Same read-out and setting: next, `Cc1ccc(NC(=O)c2cn3c4c(ccc(Cl)c4c2=O)OC(C)C3)cc1C` (centres undefined): “inactive”; `COc1ccc(/C=N/N(C)C2=NS(=O)(=O)c3ccccc32)cc1OC`: “inactive”; `Cc1c(CCC(=O)O)c(=O)oc2c(C)c(OCc3ccccc3Cl)ccc12`: “inactive”.
The same measure, in the same setting: the value for `Cc1cccc(NS(=O)(=O)c2ccc(-c3cnc(C4CC4)o3)cc2)c1` was 0.731 µM (active); that for `Cn1c(N)c(C(=O)COC(=O)/C=C/c2cccc(C(F)(F)F)c2)c(=O)n(C)c1=O` was “inactive”; that for `CC(=O)NC12CC3CC(C1)CC(C(=O)N1CCN(C(=O)c4ccco4)CC1)(C3)C2` was “inactive”.
As for `Cc1ccc(-n2nc3ccc(NC(=O)/C=C/c4ccco4)cc3n2)cc1C`, the Potency was 23.1 µM (active).
Regarding `Nc1cc(=O)n(Cc2ccccc2)c(=O)n1Cc1ccccc1`, the Potency result was “inactive”.
In the case of `CC1(C(=O)NS(=O)(=O)c2cccs2)CCN1C(=O)Cc1ccc(-c2ccccc2)cc1` (centres undefined), the Potency result is “inactive”.
Turning to `C=CCn1c(=N)n(CC(O)COc2ccc(OC)cc2)c2ccccc21` (centres undefined), the Potency was 16.4 µM (active).
With `Cc1ccc(C)c(NC(=O)COC(=O)CSc2ccccc2)c1`, the Potency entry was “inactive”.
`CCc1ccc2c(c1)C(c1ccc([N+](=O)[O-])cc1)=NNC(c1ccccc1)=N2`: the Potency entry is “inactive”.
For the compound `CCc1nn(-c2cc(Oc3cccc4ccccc34)nc(-c3ccccc3)n2)c(N)c1C#N`, the Potency was 10.3 µM (active).
`Cc1nc2c(C(=O)NCc3ccc4c(c3)OCO4)c[nH]n2c(=O)c1Cc1ccccc1F`: the Potency result was “inactive”.
On the same count and under the same terms, next, `CCNC(=O)N(CC)C[C@H]1N[C@@](CC)(C(=O)OC)[C@H]2C(=O)N(Cc3ccccc3)C(=O)[C@@H]12`: “inactive”; `C=C1C(=O)C23C(O)C1CCC2[C@]12COC3(O)C(O)C1C(C)(C)CC[C@H]2O` (some centres undefined): 3.26 µM (active); `COc1cc([N+](=O)[O-])ccc1NC(=O)CN1CCCC1`: “inactive”.
Take `CN1CCN(C(=O)c2ccc(-c3cc4nc(NCc5cccnc5)n(C)c(=O)c4s3)cc2)CC1`: the Potency result is “inactive”.
Take `CC(=O)c1ccc(N2CCN(CC(O)c3ccccc3)CC2)cc1` (centres undefined): the Potency result is “inactive”.
In the case of `Cc1c(C(=O)O)nnn1-c1nonc1N`, the Potency entry is “inactive”.
As for `O=C(CSc1ccc2nnc(-c3ccccc3)n2n1)N1CCCc2ccccc21`, the Potency entry was “inactive”.
Still for that read-out and setting: the value for `COc1cccc(NC(=O)N2CCCC2C(=O)NC2CCCCC2)c1` (centres undefined) was “inactive”.
Regarding `Cc1ccc2nc(C)cc(N/N=C/c3ccc(F)cc3)c2c1`, the Potency result was “inactive”.
For the compound `CCc1ccc(CN(C)C(C)C(=O)Nc2ccc(S(=O)(=O)N3CCCC3)cc2)cc1` (centres undefined), the Potency is 18.4 µM (active).
In the case of `Cc1ccc(CN(C)Cc2cc(=O)oc3cc(C)c(Cl)cc23)cc1`, the Potency result is “inactive”.
As for `CC1=C(C)CC(C(=O)NC(C)CCc2ccccc2)C(C(=O)O)C1` (centres undefined), the Potency result was “inactive”.
On the same count and under the same terms, the value for `O=Cc1c(NCCCN2CCCC2=O)c2ccccc2[nH]c1=O` was “inactive”; that for `COc1ccccc1CNc1nc(Nc2ccccc2Cl)c2sccc2n1` was 9.2 µM (active).
On to `Cn1nc(C(F)(F)F)c2cc(NC(=O)OCC(C)(C)C)sc21`, for which the Potency entry was “inactive”.
On to `C=CCn1c(CSc2nc3ccccc3s2)nnc1SCC(=O)NCc1ccco1`, for which the Potency result was “inactive”.
Take `O=C(Nc1ccccc1Cl)c1ccc2nsnc2c1`: the Potency entry was “inactive”.
Regarding `Cc1nnc(NC(=O)Nc2ccc(Cl)c(Cl)c2)s1`, the Potency is 23.1 µM (active).
Take `Oc1ccc(Cl)cc1/C=N/c1nc2ccccc2[nH]1`: the Potency entry was “inactive”.
The same measure, in the same setting: the value for `O=C(COC(=O)c1ncc(Cl)c(Cl)c1Cl)NC1CCS(=O)(=O)C1` (centres undefined) was “inactive”.
As to `COc1ccc(C(=O)N2CCCC(C(=O)c3ccccc3OC)C2)cc1OC` (centres undefined), the Potency result was “inactive”.
`c1ccc(C2c3[nH]c4ccccc4c3CCN2Cc2cccn2-c2cccnc2)nc1` (centres undefined): the Potency result is “inactive”.
As to `Brc1c(CSc2nncc3ccccc23)nc2ccccn12`, the Potency entry was “inactive”.
Take `CCc1ccc[n+](-c2nc([O-])sc2C=O)c1`: the Potency entry is “inactive”.
As for `CCCCN(C)CCNC(=O)C1CCCN(S(=O)(=O)c2cccc3nsnc23)C1` (centres undefined), the Potency result is “inactive”.
Take `COc1ccccc1-c1cc2nc(C)c(CCC(=O)NC3CCCCC3)c(C)n2n1`: the Potency entry is “inactive”.
With `CO[C@H]1[C@H](NC(=O)C(C)C)c2ccccc2C12CCN(Cc1cnc(N(C)C)s1)CC2`, the activity change, negative = growth inhibition is 1.26% [at 9.04 µM] (inactive).
As to `Cc1cccc(OCC(=O)NCCNC(=O)c2cccnc2)c1`, the Potency entry was “inactive”.
As to `Cc1ccc(NC(=O)C2CCC(C(C)(C)C)CC2)cc1S(=O)(=O)N1CCOCC1` (centres undefined), the Potency was 13 µM (active).
For the compound `COc1cccc(-n2c(=O)c3c(C)c(C(=O)N(C)C)sc3n(Cc3cccc(C)c3)c2=O)c1`, the Potency entry was “inactive”.
With `O=C(CN(C(=O)CNC(=O)c1cccs1)c1cccc(F)c1)NC1CCCCC1`, the Potency result is “inactive”.
With `CN(Cc1ccccc1)c1ccc(-c2nc(-c3ccccc3)no2)cc1[N+](=O)[O-]`, the Potency result is “inactive”.
On to `CCOc1ccc(C(=O)Nc2cc(Cl)ccc2-n2cncn2)cc1OC`, for which the Potency result is “inactive”.
Still for that read-out and setting: the value for `Nc1nonc1-n1nnc(C(=O)N/N=C/c2cc(Br)ccc2O)c1CSC1=NCCS1` was 5.8 µM (active); that for `COc1ccccc1N1CCN(c2ncnc3onc(-c4cccc(Cl)c4)c23)CC1` was “inactive”.
Take `CN(C(=O)CSc1nnc(-c2c[nH]c3ccccc23)o1)C1CCS(=O)(=O)C1` (centres undefined): the Potency result was “inactive”.
Regarding `N=C(N)SCc1cccc2ccccc12`, the Potency was 18.4 µM (active).
In the case of `CCOc1ccc(-n2cnnn2)cc1S(=O)(=O)N1CCC(C)CC1C` (centres undefined), the Potency entry was “inactive”.
For `Cc1cccc(NC(=O)N2CCCCCC2)c1C`, the Potency result was “inactive”.
On the same count and under the same terms, the value for `CC(C)NC(=O)N1CCC2(CC1)CCN(C(=O)c1cccn1C)CC2` was “inactive”; that for `Cn1cnc([N+](=O)[O-])c1Sc1ccccc1` was 18.4 µM (active).
Regarding `CCOC(=O)N1CCC(NC(=O)Cn2cc3c(n2)CCCCC3)CC1`, the Potency result was “inactive”.
In the case of `FC(F)(F)c1nc(-c2ccccc2)ncc1-c1nnnn1-c1ccccc1`, the Potency is 20.6 µM (active).
Turning to `COc1ccc2c(c1)c1ncn(Cc3ccccn3)c(=O)c1n2C`, the Potency result was “inactive”.
For `COc1ccc(C(C)=O)cc1COc1ccc(Cl)c(C)c1`, the Potency was 10.3 µM (active).
Regarding `Cn1c(N)c(C(=O)COC(=O)C23CC4CC(CC(C4)C2)C3)c(=O)n(C)c1=O`, the Potency result was “inactive”.
Regarding `O=C(Nc1ccc(S(=O)(=O)N2CCCCC2)cc1)C1CC(=O)N(c2ccc(F)cc2)C1` (centres undefined), the Potency entry was “inactive”.
On to `CC(=O)N(C)c1ccc(NC(=O)Nc2cccc3ccccc23)cc1`, for which the Potency result was “inactive”.
In the case of `Cc1cc(Br)ccc1NC(=S)NC1CCCC1`, the Potency result was “inactive”.
With `CCOC(=O)c1ccc(NC(=O)CSc2nc3c([nH]c4ccccc43)c(=O)n2C)cc1`, the Potency is 8.2 µM (active).
Turning to `COc1ccccc1N1CCN(/N=C\C(Br)=C\c2ccccc2)CC1`, the Potency was 8.2 µM (active).
Take `Cc1cc(C)c2c(Cn3ccnc3)cc(=O)oc2c1`: the Potency result was “inactive”.
Still for that read-out and setting: the value for `CC1CC1C(=O)OCC(=O)c1c(N)n(C)c(=O)n(C)c1=O` (centres undefined) was “inactive”; that for `CCCCc1nc(SCC(=O)Nc2nnc(C(C)C)s2)n[nH]1` was “inactive”.
The same measure, in the same setting: the value for `Cc1cc(C)cc(NC(=O)Cn2c(=O)c3ccccc3n3nncc23)c1` was “inactive”; that for `Cc1n[nH]c(=O)c2c(NC(=O)CSc3cc(Cl)ccc3Cl)oc(C)c12` was “inactive”.
As for `FC(F)(F)c1cc(-c2ccco2)nc(N2CCOCC2)n1`, the Potency entry is “inactive”.
For the compound `COc1cc(C)c(CN2CCc3nnc(C(C)NC(=O)c4cccnc4)n3CC2)cc1C` (centres undefined), the Potency entry is “inactive”.
Regarding `CC1CCCCC12NC(=O)N(CC(=O)OCC(=O)NCc1ccc(F)cc1)C2=O` (centres undefined), the Potency result is “inactive”.
Turning to `O=C(Nc1cccc(C(=O)NC2CC2)c1)c1ccc(F)c(S(=O)(=O)N2CCOCC2)c1`, the Potency result was “inactive”.
On the same count and under the same terms, the value for `CS(=O)(=O)N1CCC(C(=O)N2CCN(c3ccccc3)CC2)CC1` was “inactive”; that for `CC(C)(C)NC(=O)NC(=O)CN1CCC(Cc2ccccc2)CC1` was “inactive”; that for `CCOC(=O)c1oc2c(CN3CCN(C)CC3)c(O)ccc2c(=O)c1-c1ccc(Br)cc1` was “inactive”.
As to `CC(Sc1nnc(-c2ccccc2F)n1C1CC1)C(N)=O` (centres undefined), the Potency result is “inactive”.
Still for that read-out and setting: next, `N#CC1(NC(=O)COC(=O)CCN=C2NS(=O)(=O)c3ccccc32)CCCCC1`: “inactive”; `O=S(=O)(O)c1nc2ccccc2n1Cc1ccc(Cl)cc1`: “inactive”; `CC(=O)Nc1ccc(S(=O)(=O)N2CCC(NC(=O)c3ccccc3)CC2)cc1`: “inactive”.

For the origin of these results see PubChem BioAssay AID686979 (National Center for Advancing Translational Sciences (NCATS), 2013).
